Results taken from PubChem BioAssay.
Active and inactive are the calls of the source.

Columns and labels:
[1] = test system: PRMT1 (protein arginine N-methyltransferase 1); experiment: small molecules binding arginine methyltransferase PRMT1 – biochemical, small-molecule microarray, 635 nm fluorescence, primary screen (AID 1088); conditions: higher = more signal;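 also: binding of Prmt1 protein to compounds spotted on small-molecule microarray slides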
[2] = growth effects on S. cerevisiae YJM789 – YJM789 clinical isolate, OD600, 24 h, basal, primary screen (AID 1089); conditions: higher = more signal, called active from +8 up or from −8 down;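 also: growth of clinical yeast isolate S. cerevisiae YJM 789 seeded 1000 cells per well; test concentration not given here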
[3] = S. pombe growth modifiers, basal conditions – strain 972, OD600, 24 h, no modulator, primary screen (AID 1090);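 also: basal condition with compound alone and no growth modifier present; test concentration not given here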; conditions: S. pombe 972 growth, higher = more signal, called active from +8 up or from −8 down
[4] = budding yeast growth modifiers under rapamycin – strain BY4716, OD600, 96 h, primary screen (AID 1091); also: test concentration not given here; conditions: S. cerevisiae BY4716 + rapamycin, higher = more signal, called active from +8 up or from −8 down
[5] = biological target: Torsin-1A-interacting protein 2 (Homo sapiens) (UniProt Q8NFQ8); experiment: small molecules binding lysate-expressed LULL1 – cell lysate, human LULL1 lysate, 635/667 nm fluorescence, primary screen (AID 1092); conditions: small-molecule microarray, hLULL1 lysate binding, 635 nm fluorescence; higher = more signal;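 also: probe is lysate of COS7 cells overexpressing human LULL1; score merges per-feature 667 nm fluorescence with signal-to-noise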
[6] = optical density change of DRC41 E. coli – strain DRC41, OD650, 24 h, E. coli filamentation project, primary screen (AID 1093);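 also: MC1000 strain lacking acrAB efflux and sulA so SOS filamentation is blocked; test concentration not given here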; conditions: E. coli DRC41 growth, higher = more signal, called active from +8 up or from −8 down
[7] = probe aLefty2 binding to arrayed compounds – biochemical, biotinylated probe, 635/667 nm fluorescence, primary screen (AID 1094); conditions: small-molecule microarray, higher = more signal;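 also: score merges spot fluorescence near 667 nm with spot signal-to-noise ratio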
[8] = test system: Noggin (protein binding on small-molecule microarray); experiment: small molecules binding Noggin protein – biochemical, 635/667 nm fluorescence, primary screen (AID 1095); conditions: 635 nm fluorescence, higher = more signal;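 also: score merges 667 nm feature fluorescence with signal to noise over triplicate slides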
[9] = biological target: Neurogenic locus notch homolog protein 3 (Homo sapiens) (UniProt Q9UM47); experiment: small molecules binding NOTCH3 protein – biochemical, 635/667 nm fluorescence, primary screen (AID 1096); conditions: small-molecule microarray, 635 nm fluorescence, higher = more signal
[10] = probe aEGFR binding to arrayed compounds – biochemical, biotinylated probe, 635/667 nm fluorescence, primary screen (AID 1097); conditions: small-molecule microarray, higher = more signal;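 also: probe is a biotinylated anti-EGFR antibody binding compounds printed on slides; score combines fluorescence near 667 nm and signal to noise of each spot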

Chain of Torsin-1A-interacting protein 2 (Homo sapiens) (Q8NFQ8 whole entry, looked up): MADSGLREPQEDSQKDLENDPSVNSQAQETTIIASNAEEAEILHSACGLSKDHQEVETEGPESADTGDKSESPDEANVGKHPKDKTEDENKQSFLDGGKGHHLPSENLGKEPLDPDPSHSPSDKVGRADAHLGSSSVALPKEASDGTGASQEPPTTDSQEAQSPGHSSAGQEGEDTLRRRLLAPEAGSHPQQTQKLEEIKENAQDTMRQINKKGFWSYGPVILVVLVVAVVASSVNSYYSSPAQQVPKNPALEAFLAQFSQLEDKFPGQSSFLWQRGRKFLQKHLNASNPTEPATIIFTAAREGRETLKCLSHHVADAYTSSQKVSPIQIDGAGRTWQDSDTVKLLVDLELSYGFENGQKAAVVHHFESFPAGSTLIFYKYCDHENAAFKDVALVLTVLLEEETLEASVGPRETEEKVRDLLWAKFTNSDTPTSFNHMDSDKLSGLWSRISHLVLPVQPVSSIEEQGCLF
Chain of Neurogenic locus notch homolog protein 3 (Homo sapiens) (Q9UM47 whole entry, looked up): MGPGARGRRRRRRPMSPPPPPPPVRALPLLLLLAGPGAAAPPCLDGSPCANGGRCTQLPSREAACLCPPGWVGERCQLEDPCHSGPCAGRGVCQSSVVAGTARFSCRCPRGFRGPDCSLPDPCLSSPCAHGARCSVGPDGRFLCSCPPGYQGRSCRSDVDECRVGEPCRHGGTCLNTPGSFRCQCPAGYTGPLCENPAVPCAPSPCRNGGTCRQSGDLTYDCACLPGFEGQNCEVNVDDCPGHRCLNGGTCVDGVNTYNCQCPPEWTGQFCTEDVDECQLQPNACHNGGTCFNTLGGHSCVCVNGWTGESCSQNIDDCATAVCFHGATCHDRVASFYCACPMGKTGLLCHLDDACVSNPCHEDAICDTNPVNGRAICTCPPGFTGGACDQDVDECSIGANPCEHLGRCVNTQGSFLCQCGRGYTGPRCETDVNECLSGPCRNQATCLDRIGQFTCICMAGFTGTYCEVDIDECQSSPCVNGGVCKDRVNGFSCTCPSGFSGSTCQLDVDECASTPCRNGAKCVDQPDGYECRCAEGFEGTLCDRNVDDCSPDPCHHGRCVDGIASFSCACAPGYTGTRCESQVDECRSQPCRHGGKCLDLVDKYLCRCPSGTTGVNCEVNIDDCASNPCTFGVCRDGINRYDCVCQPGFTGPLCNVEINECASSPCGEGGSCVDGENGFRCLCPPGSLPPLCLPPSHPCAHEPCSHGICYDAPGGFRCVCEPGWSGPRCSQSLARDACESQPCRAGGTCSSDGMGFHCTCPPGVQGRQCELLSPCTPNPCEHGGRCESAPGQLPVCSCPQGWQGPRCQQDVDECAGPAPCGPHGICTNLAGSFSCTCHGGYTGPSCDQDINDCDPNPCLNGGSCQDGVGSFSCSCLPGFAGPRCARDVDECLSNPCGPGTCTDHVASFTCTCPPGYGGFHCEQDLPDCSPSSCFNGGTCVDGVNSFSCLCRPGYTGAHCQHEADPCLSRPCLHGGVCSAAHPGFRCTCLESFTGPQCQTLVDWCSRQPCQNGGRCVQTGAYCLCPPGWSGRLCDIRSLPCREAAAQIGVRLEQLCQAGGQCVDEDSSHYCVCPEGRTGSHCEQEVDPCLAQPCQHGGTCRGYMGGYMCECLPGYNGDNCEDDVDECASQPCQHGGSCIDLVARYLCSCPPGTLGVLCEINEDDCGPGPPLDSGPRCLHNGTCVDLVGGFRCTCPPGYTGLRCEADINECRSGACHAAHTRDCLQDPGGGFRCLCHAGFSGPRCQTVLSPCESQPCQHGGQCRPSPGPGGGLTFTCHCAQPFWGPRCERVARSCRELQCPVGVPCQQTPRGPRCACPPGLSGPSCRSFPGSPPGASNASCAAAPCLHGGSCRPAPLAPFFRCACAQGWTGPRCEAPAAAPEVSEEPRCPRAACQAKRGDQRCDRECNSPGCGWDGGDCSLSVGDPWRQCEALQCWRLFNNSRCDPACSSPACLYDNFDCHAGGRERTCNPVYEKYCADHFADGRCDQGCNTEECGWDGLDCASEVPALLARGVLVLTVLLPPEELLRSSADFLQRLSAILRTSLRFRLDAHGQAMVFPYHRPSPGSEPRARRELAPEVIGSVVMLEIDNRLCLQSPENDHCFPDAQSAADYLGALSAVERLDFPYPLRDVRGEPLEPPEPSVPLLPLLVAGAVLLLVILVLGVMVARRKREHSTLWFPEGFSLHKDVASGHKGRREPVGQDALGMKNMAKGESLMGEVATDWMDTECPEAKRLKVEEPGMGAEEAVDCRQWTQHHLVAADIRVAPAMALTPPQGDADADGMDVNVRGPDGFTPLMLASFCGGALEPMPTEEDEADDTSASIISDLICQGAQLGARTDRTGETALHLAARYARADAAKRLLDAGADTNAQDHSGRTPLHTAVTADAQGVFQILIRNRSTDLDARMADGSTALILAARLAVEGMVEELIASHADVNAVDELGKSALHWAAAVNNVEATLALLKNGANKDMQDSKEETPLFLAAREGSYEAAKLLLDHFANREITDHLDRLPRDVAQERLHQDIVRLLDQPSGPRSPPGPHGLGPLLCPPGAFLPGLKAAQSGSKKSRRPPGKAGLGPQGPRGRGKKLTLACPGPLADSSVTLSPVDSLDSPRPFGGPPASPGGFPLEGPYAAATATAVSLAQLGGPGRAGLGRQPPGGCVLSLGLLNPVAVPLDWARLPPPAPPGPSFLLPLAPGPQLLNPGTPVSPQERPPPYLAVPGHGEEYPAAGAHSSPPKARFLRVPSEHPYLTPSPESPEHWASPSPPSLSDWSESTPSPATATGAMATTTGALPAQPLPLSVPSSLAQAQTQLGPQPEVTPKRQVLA

Row | SMILES | composite z-score [1] | z-score [2] | z-score [3] | z-score [4] | composite z-score [5] | z-score [6] | composite z-score [7] | composite z-score [8] | composite z-score [9] | composite z-score [10]
1 | CO[C@H]1COC(=O)CC=C[C@H](C)[C@@H](OC)COC(=O)CC=C[C@@H]1C | 0.656 | -0.49 (inactive) | -1.5 (inactive) | -0.98 (inactive) | -0.787 | 0.898 (inactive) | -0.169 | 0.764 | -0.119 | -0.0273
2 | CO[C@H]1O[C@H](CO)[C@@H](OC(=O)Nc2ccccc2)[C@H](OC(=O)Nc2ccc3c(c2)OCO3)[C@@H]1OC(=O)Nc1ccc2c(c1)OCO2 | 1.53 | 0.058 (inactive) | -0.1 (inactive) | 3.14 (inactive) | 2.62 | 1.67 (inactive) | -0.0591 | -0.0087 | 0.845 | -0.117
3 | COc1ccc(CCN2C(=O)[C@@]3(c4ccc([N+](=O)[O-])cc4)CC(=O)N(CC45CC6CC(CC(C6)C4)C5)[C@@H]3c3ccc(CO)cc32)cc1 | 1.55 | 0.0722 (inactive) | -0.3 (inactive) | -1.6 (inactive) | 2.09 | -0.463 (inactive) | 0.141 | -0.223 | 0.294 | -0.109
4 | COC(=O)[C@@]1(Cc2ccc(OC)cc2)[C@H]2c3cc(C(=O)N(C)C)n(CCc4ccc(OC)c(Br)c4)c3C[C@H]2CN1C(=O)c1ccccc1 | 1.17 | 0.557 (inactive) | 0.236 (inactive) | 2.82 (inactive) | 3.33 | -0.76 (inactive) | 0.903 | -0.54 | 1.01 | 0.674
5 | C=CCC(OC(C)=O)[C@@H]1[C@@H](N(Cc2ccc(-c3cccc(C(F)(F)F)c3)o2)C(=O)Cc2ccc(F)cc2)c2cc(OCCCO)ccc2N1C(=O)c1ccc(-c2ccccc2)cc1 (stereo not given in full) | -0.621 | -0.182 (inactive) | -0.258 (inactive) | -0.507 (inactive) | 0.239 | -1.33 (inactive) | -0.166 | -0.325 | -0.362 | -0.238
6 | COc1cc2c(cc1OC)CN(C(=O)[C@H]1[C@@H]3C(=O)O[C@@H](c4ccccc4)[C@@H](c4ccccc4)N3[C@@H](c3ccccc3OCCO)[C@]13C(=O)Nc1ccc(C#CC4(O)CCCCCC4)cc13)CC2 | 1.55 | 1.71 (inactive) | 0.519 (inactive) | 4.28 (inactive) | 2.83 | 2.54 (inactive) | 0.0028 | 1.19 | 1.11 | 0.0965
7 | COc1ccc([Si](C)(C)[C@H]2[C@H](CCO)O[C@@]3(C(=O)N(Cc4ccccc4)c4ccc(N5C(=O)c6cccc7cccc5c67)cc43)[C@@H]2C)cc1 | 0.491 | 1.05 (inactive) | 1.11 (inactive) | 33 (active) | 1.12 | 1.97 (inactive) | -0.225 | -0.453 | -0.203 | -0.218
8 | CCCNC(=O)[C@@H]1c2ccccc2C(=O)N(C2CCCCC2)[C@H]1c1ccc(CO)cc1 | 1.53 | -0.104 (inactive) | 1.15 (inactive) | 1.29 (inactive) | 3.01 | -0.358 (inactive) | 0.0511 | 0.771 | 1.1 | 0.0634
9 | Cc1ccc(N2C(=O)c3ccccc3[C@@H](C(=O)NCC(F)(F)F)[C@@H]2c2ccc(CO)cc2)nc1 | -0.359 | -0.678 (inactive) | -1.24 (inactive) | 3.03 (inactive) | -0.338 | 1.08 (inactive) | 0.0143 | -2.15 | -1.01 | -0.157
10 | CCOC(=O)C[C@H]1[C@H](OC(=O)Cc2ccc3c(c2)OCO3)[C@@H](NC(=O)CC(C)C)c2cc(OCCCO)ccc2N1C(=O)c1ccccc1 | 0.53 | -0.211 (inactive) | -1.36 (inactive) | -0.66 (inactive) | 0.836 | 1.6 (inactive) | -0.0127 | 0.542 | 0.417 | 0.0253
11 | O=C1OCC=C[C@H]2OC34C=CCN(Cc5ccccc5)C(=O)[C@H]3N(CCCCCO)C(=O)[C@@H]4[C@@H]12 (stereo not given in full) | -0.702 | -0.524 (inactive) | -1.06 (inactive) | -0.368 (inactive) | 1.06 | 2.33 (inactive) | 0.0282 | -1.5 | -0.911 | -0.358
12 | C=CCNC(=O)[C@H]1[C@@H]2C(=O)O[C@@H](c3ccccc3)[C@@H](c3ccccc3)N2[C@@H](c2ccccc2OCCO)[C@]12C(=O)N(C(=O)OCCOC)c1ccc(C#CCNC(N)=O)cc12 | 1.55 | 0.602 (inactive) | -0.26 (inactive) | 3.16 (inactive) | 2.39 | 2.35 (inactive) | -0.108 | 0.878 | 1.15 | -0.0389
13 | COc1ccc([Si](C)(C)[C@H]2[C@H](CCO)O[C@@]3(C(=O)N(Cc4ccc(N5CCCCC5=O)cc4)c4ccccc43)[C@@H]2C)cc1 | 1.54 | -0.025 (inactive) | -0.717 (inactive) | 2.28 (inactive) | 1.88 | 1.9 (inactive) | -0.116 | 0.993 | 1.07 | -0.0288
14 | NC(=O)[C@H]1[C@@H]2C(=O)O[C@@H](c3ccccc3)[C@@H](c3ccccc3)N2[C@@H](c2ccc(O)cc2)[C@]12C(=O)Nc1ccc(C#CCCO)cc12 | -0.484 | -0.178 (inactive) | -0.196 (inactive) | -0.503 (inactive) | 0.497 | 0.0528 (inactive) | -0.05 | -1.02 | -0.714 | -0.112
15 | CC[C@H]1C2=C3C(CC[C@H]4C(OC)OC[C@](C)([C@@H]34)N(C(=O)OC(C)(C)C)C2)C(CO)C1CO (stereo not given in full) | 1.4 | -1.22 (inactive) | 1.21 (inactive) | -0.565 (inactive) | 3.35 | -0.468 (inactive) | 0.762 | 0.0676 | 1.11 | 0.477
16 | CO[C@H]1COC(=O)[C@H](C)NC(=O)CC=C[C@@H](C)[C@H](NS(=O)(=O)c2ccc(C)cc2)COC(=O)[C@@H](OCc2ccccc2)C=C[C@@H]1C | 0.229 | 1.22 (inactive) | 0.129 (inactive) | 2.1 (inactive) | -0.569 | 0.176 (inactive) | -0.316 | 0.801 | -0.439 | -0.168
17 | O=C(NCc1ccccc1)[C@@]1(Cc2ccccc2)COC(c2ccc(OCCCO)cc2)=N1 | 1.41 | 1.51 (inactive) | -1.24 (inactive) | 36.4 (active) | 3.11 | 0.624 (inactive) | 0.188 | -0.629 | -0.0046 | -0.054
18 | CC(C)C[C@@H]1NC(=O)[C@H](CC(C)C)NC(=O)[C@@]23C(=O)N[C@@H](Cc4ccccc4)C2[C@H](C)[C@@]2(C)O[C@H]2C3/C=C/CC/C=C/CNC1=O (stereo not given in full) | 1.54 | -0.833 (inactive) | -2.66 (inactive) | -1.74 (inactive) | 2.01 | 0.194 (inactive) | -0.26 | 0.413 | 1.08 | -0.0697
19 | C=C[C@H](OC)[C@@H](OC(=O)Nc1ccc(SC)cc1)c1ccc(O)c(F)c1 | 1.22 | -1.83 (inactive) | -1.68 (inactive) | 0.887 (inactive) | 2.96 | 1.48 (inactive) | -0.0174 | -0.0413 | 0.134 | -0.12
20 | Cc1ccc(S(=O)(=O)c2cc3oc2CC[C@@H](CO)NC(=O)N(C)Cc2cn(nn2)C[C@H](Cc2ccccc2)NC3=O)cc1 | 0.0985 | 0.342 (inactive) | -0.772 (inactive) | 0.0417 (inactive) | 1.66 | 2.79 (inactive) | -0.131 | 0.0818 | -0.773 | -0.156
21 | C=CC[C@]1(C(=O)OC)N=C(c2ccc(OCCCO)cc2)O[C@H]1c1ccccc1CN=[N+]=[N-] | 0.828 | -0.664 (inactive) | -2.28 (inactive) | -0.723 (inactive) | 1.37 | 1.37 (inactive) | 0.4 | -0.101 | -0.823 | -0.0828
22 | C=CCC(OC(C)=O)[C@@H]1[C@@H](N(Cc2cc3ccccc3o2)C(=O)Cc2ccc(F)cc2)c2cc(OCCCO)ccc2N1C(=O)c1ccc(-c2ccccc2)cc1 (stereo not given in full) | -1.44 | -0.277 (inactive) | -0.801 (inactive) | -0.76 (inactive) | 0.292 | 1.64 (inactive) | -0.0598 | -0.737 | -1.02 | -0.178
23 | CCCC/C=C/[C@H]([C@@H](O)Cc1ccccc1)N(CC#Cc1ccccc1)Cc1ccccc1Br | -0.439 | 0.933 (inactive) | -0.972 (inactive) | 0.0956 (inactive) | -0.0817 | 2.92 (inactive) | 0.0735 | -2.07 | -1.4 | -0.428
24 | CO[C@H]1COC(=O)[C@H](C)COC(=O)[C@H](Cc2ccccc2)NC(=O)CC=C[C@H]1C | -0.0111 | 0.43 (inactive) | -0.854 (inactive) | -0.798 (inactive) | -0.826 | 0.195 (inactive) | 0.0128 | 0.952 | -0.447 | -0.139
25 | COc1cc(CO)cc(I)c1O[C@H]1C=C(C(=O)NCCO)C[C@@H](NCCc2c[nH]c3ccccc23)[C@@H]1O | 1.39 | 0.004 (inactive) | -12.4 (active) | -2.09 (inactive) | 0.499 | 2.12 (inactive) | 0.341 | 0.947 | 0.705 | 0.192
26 | O=C1c2ccccc2[C@](Cc2ccccc2I)(C(=O)NCc2ccccc2)[C@H](c2ccc(CO)cc2)N1Cc1ccccc1C(F)(F)F | 1.27 | 0.417 (inactive) | -1.05 (inactive) | 0.304 (inactive) | 2.44 | 1.03 (inactive) | -0.0345 | -1.05 | -0.785 | -0.179
27 | CO[C@H]1O[C@H](CO)[C@@H](OC(=O)CCc2ccccc2)[C@@H]2OC(=O)[C@H](Cc3cccc(Br)c3)C/C=C/C[C@@H](Cc3cccc(Br)c3)C(=O)O[C@@H]12 | 0.922 | -4.85 (inactive) | -4.06 (inactive) | 3.62 (inactive) | 0.8 | 2.82 (inactive) | -0.134 | -0.6 | -0.791 | -0.186
28 | [N-]=[N+]=Nc1ccccc1C[C@@]1(C(=O)N2CCOCC2)N=C(c2ccc(OCCCO)cc2)O[C@@H]1c1ccccc1N=[N+]=[N-] | 1.56 | -0.822 (inactive) | -2.95 (inactive) | 1.56 (inactive) | 2.32 | 2.13 (inactive) | 0.369 | 0.8 | 1.09 | 0.0477
29 | CC(C)(C)OC(=O)CC[C@]1(C(=O)NCCN2CCOCC2)N=C(c2ccc(OCCCO)cc2)O[C@H]1c1ccccc1CN=[N+]=[N-] | 0.82 | -1.29 (inactive) | -0.981 (inactive) | -1.35 (inactive) | 3.06 | 1.71 (inactive) | -0.0384 | -0.541 | 0.343 | 0.0074
